The record followed here is PubChem BioAssay (NCI).

Common to all, as to assay: NCI-60 one-dose screen, 48 h (100 = growth as untreated, 0 = no growth, -100 = all killed)
Common to all, as to conditions: 10 µM unless noted

In assay [1] the test system is RPMI-8226 leukemia.
The subject of assay [2] is OVCAR-8 ovarian.
The subject of assay [3] is OVCAR-5 ovarian.
The test system of assay [4] is OVCAR-4 ovarian.
Assay [5] deals with SK-OV-3 ovarian.
Assay [6] deals with IGROV1 ovarian.
For assay [7], the system named is OVCAR-3 ovarian.
Assay [8] relates to HS 578T breast.
Assay [9] concerns NCI/ADR-RES ovarian.
For assay [10], the system named is T-47D breast.
For assay [11], the system named is BT-549 breast.
Assay [12] has as its system MDA-MB-435 melanoma.
Assay [13] has as its system SW-620 colon.
In assay [14] the test system is MCF7 breast.
The test system of assay [15] is HCT-116 colon.
The test system of assay [16] is KM12 colon.
The subject of assay [17] is HCC-2998 colon.

The structures appear in SMILES notation. This is part of a sample that, as a whole, favours compounds with a hit. Of some 83,000 tested, about 20% had one in any assay.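 In brief: 96-well plates, 48 h treatment, single concentration, percent growth endpoint.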 A number with no mark means an inactive call. The source made the active and inactive calls. Rule for the calls: active = growth percent below 10; inactive = the rest.

Consider `COc1cc2c(C#N)n3c(c2cc1OC)C(=O)C(c1ccccc1)Oc1ccccc1-3` (stereo not drawn), for which the growth in assay [1] is 28.7%; in assay [2] it was 18.1%; in [3] it was 69.2%; in [4] it was 16%; in assay [5], 97.6%; in assay [6], 58.3%. Besides, the growth in [7] is 53.2%; in [8], 73.5%; in assay [9] it was 21.5%; in assay [10], 17.1%; in assay [11], -7.13% (active); in [12] it was 55.5%. Moreover, the growth was 87.6% in [13], 93.9% in [14], 27.9% in assay [15] and 23.4% in assay [16].
In the case of `N#Cc1c2ccccc2c2n1-c1ccccc1OC(c1ccccc1)C2=O` (stereo not drawn), the growth was 18.1% in assay [1]; 11.6% in [2]; 56.1% in [3]; 14.6% in [4]; 65.4% in [5]; 43% in assay [6]. Besides, the growth in assay [7] is 41.1%; in [8] it was 40.1%; in assay [9], 14%; in [10], 23.2%; in [11] it was 9.32% (active); in assay [12] it was 24.1%. Further, the growth was 56.9% in [13], 72.4% in [14] and 16% in assay [16].
With `CCCCSc1cc(C)nc(N)n1`, the growth was 73.4% in assay [1]; 107% in [2]; 94% in [3]; 98.1% in [4]; 97.8% in assay [5]; 100% in assay [6]. Moreover, the growth is 103% in assay [7]; 92.3% in assay [8]; 95% in assay [9]; 96.4% in assay [10]; 88.8% in assay [11]; 97.2% in [12]. In addition, the growth in [13] is 97.8%; in assay [14], 94.5%; in assay [15], 90.7%; in assay [16], 98.8%.
In the case of `COc1cc(/C=C/C(=O)c2c(-c3ccc(Cl)cc3)nc3sc(C)nn23)cc(OC)c1OC`, the growth in assay [1] was -15.6% (active); in assay [2], 53.3%; in [3], 106%; in [4] it was 74.8%; in assay [5] it was 110%; in [6], 89.7%. The growth in assay [7] was 88.4%; in assay [8] it was 109%; in [9], 59.8%; in [10], 19.3%; in [11], 79.3%; in assay [12], 73.9%. For the same compound, the growth in assay [13] is 59.6%; in assay [14] it was 38.1%; in assay [15], 50.2%; in [16], 73.6%.
For `COc1cc(OC)c2sc(-c3ccc(-n4cncc4-c4ccc(N)cc4)cc3)nc2c1`, the growth in assay [1] is 64%; in assay [2] it was 77.4%; in assay [3] it was 100%; in assay [4], 63.1%; in assay [5], 120%; in assay [6], 104%. For the same compound, the growth in [7] was 77.6%; in assay [8], 103%; in assay [9], 68.9%; in assay [10], 60.6%; in assay [11], 82.4%; in assay [12], 62.9%. In addition, the growth in [13] is 91.2%; in assay [14], 63.4%; in assay [17], 96.2%; in [16], 64.1%.
For the compound `Cc1cc2c(C#N)n3c(c2cc1C)C(=O)C(c1ccccc1)Oc1ccccc1-3` (stereo not drawn), the growth in assay [1] is 29.6%; in assay [2], 23.6%; in assay [3], 48.6%; in assay [4], 22.4%; in [5], 39.6%; in assay [6], 48.8%. The growth was 25.3% in assay [7]; 46.2% in assay [8]; 25.8% in assay [9]; 15.2% in [10]; 17% in [11]; 0.71% (active) in assay [12]. The growth in [13] is 47.3%; in assay [14] it was 68.2%; in assay [15], 12.8%; in [16] it was 15.2%.
For the compound `COc1cc(/C=C/C(=O)c2c(-c3ccc(F)cc3)nc3sc(C)nn23)cc(OC)c1OC`, the growth in assay [1] is 0.772% (active); in assay [2], 9.66% (active); in assay [3] it was 18.7%; in assay [4], 44.1%; in [5], 15.5%; in [6] it was 28.7%. Besides, the growth in assay [7] is -16.4% (active); in assay [8], 50.1%; in [9], 23.4%; in assay [10] it was -8.41% (active); in assay [11], 12%; in assay [12], 11.9%. The growth in assay [13] is 19.2%; in [14], 14.3%; in assay [15], 14.7%; in [16], 21.8%.
On to `CCC(=O)Nc1ccccc1C#C/C=C\C#Cc1ccccc1C(F)(F)F`, for which the growth in assay [1] was 100%; in [2], 106%; in assay [3], 53.8%; in [4] it was 85.8%; in [5], 52.3%; in [6] it was -21.8% (active). Besides, the growth was 70.2% in [7]; 17.1% in assay [8]; 27.2% in assay [9]; 65.4% in assay [10]; 39.9% in assay [11]; 0.785% (active) in [12]. Further, the growth in [13] was 29.7%; in [14], 33.2%; in assay [17], 70.6%; in assay [16] it was 41.5%.
In the case of `Cn1c(=O)c2nc(SCc3ccccc3)n(C)c2n(C)c1=O`, the growth in assay [1] is 117%; in assay [2] it was 106%; in assay [3], 97.6%; in assay [4] it was 118%; in assay [5] it was 99.2%; in assay [6], 139%. For the same compound, the growth in [7] was 117%; in assay [8], 104%; in assay [9], 112%; in assay [10], 98.4%; in assay [11], 107%; in [12], 113%. For the same compound, the growth was 106% in assay [13], 106% in [14] and 104% in assay [16].
Consider `O=C(Nc1ccc(Oc2ccc(NC(=O)Nc3ccc([N+](=O)[O-])cc3)cc2)cc1)Nc1ccc([N+](=O)[O-])cc1`, for which the growth was -53.5% (active) in assay [1]; 10.1% in assay [2]; 6.63% (active) in assay [3]; 34.5% in assay [4]; 12.8% in [5]; -13.2% (active) in assay [6]. Besides, the growth in assay [7] was 8.26% (active); in assay [8], 23.3%; in assay [9] it was 8.82% (active); in assay [10], 1.54% (active); in [11], -21.5% (active); in assay [12], 5.67% (active). Besides, the growth is 10.8% in [13], -7.4% (active) in assay [14], -6.3% (active) in assay [15] and -5.89% (active) in assay [16].
